Results as given in PubChem BioAssay AID1159580 (chemical genetic matrix, 2015).
The campaign covered roughly 5,500 compounds. About 2,000 (36%) were called active. Roughly 18% stayed inconclusive and do not appear here. No stated cut-off is given here; in the data, active means normalized growth mostly below about 0.91 (no sharp cut-off); inconclusive means no clear call, values can overlap the other calls; inactive means mostly above about 0.92. This is one part of the list.

Test: chemical genetic growth profiling, strain panel (AID 1159580);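 further: tested at 20 µM; growth read once vehicle control cultures reached saturation at 30 °C; 1 = growth at the plate median or of vehicle wells; lower values mean less growth of the strain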
Details: growth OD
[1] = S. cerevisiae deletion strains, locus YCL061C, strain MRC1, hits give low values
[2] = S. cerevisiae deletion strains, locus YHR030C, strain SLT2, hits give low values
[3] = S. cerevisiae deletion strains, locus YJL187C, strain SWE1, hits give low values
[4] = S. cerevisiae deletion strains, locus YAL013W, strain DEP1, hits give low values
[5] = S. cerevisiae deletion strains, locus YBR229C, strain ROT2, hits give low values
[6] = S. cerevisiae deletion strains, locus YDL101C, strain DUN1, hits give low values
[7] = S. cerevisiae deletion strains, locus YDR150W, strain NUM1, hits give low values
[8] = S. cerevisiae deletion strains, locus YEL061C, strain CIN8, hits give low values
[9] = S. cerevisiae deletion strains, locus YGR078C, strain PAC10, hits give low values
[10] = S. cerevisiae deletion strains, locus YHR087W, strain rtc3, hits give low values
[11] = S. cerevisiae deletion strains, locus YJR043C, strain POL32, hits give low values
[12] = S. cerevisiae deletion strains, locus YJR075W, strain HOC1, hits give low values
[13] = S. cerevisiae deletion strains, locus YKL190W, strain CNB1, hits give low values
[14] = S. cerevisiae deletion strains, locus YLR039C, strain RIC1, hits give low values
[15] = S. cerevisiae deletion strains, locus YLR058C, strain SHM2 (second series), hits give low values
[16] = S. cerevisiae deletion strains, locus YLR085C, strain ARP6, hits give low values
[17] = S. cerevisiae deletion strains, locus YLR262C, strain YPT6, hits give low values
[18] = S. cerevisiae deletion strains, locus YML094W, strain GIM5, hits give low values
[19] = S. cerevisiae deletion strains, locus YMR219W, strain ESC1, hits give low values
[20] = S. cerevisiae deletion strains, locus YMR263W, strain SAP30, hits give low values
[21] = S. cerevisiae deletion strains, locus YMR307W, strain GAS1, hits give low values
[22] = S. cerevisiae deletion strains, locus YNL153C, strain GIM3, hits give low values
[23] = S. cerevisiae deletion strains, locus YNL298W, strain CLA4 (second series), hits give low values
[24] = S. cerevisiae deletion strains, locus YNL322C, strain KRE1, hits give low values
[25] = S. cerevisiae deletion strains, locus YNR030W, strain Alg12, hits give low values
[26] = S. cerevisiae deletion strains, locus YOL006C, strain TOP1, hits give low values
[27] = S. cerevisiae deletion strains, locus YPL055C, strain LGE1, hits give low values
[28] = S. cerevisiae deletion strains, locus YPL241C, strain CIN2, hits give low values
[29] = S. cerevisiae deletion strains, locus YPR135W, strain CTF4, hits give low values

Measured: normalized growth

COc1ccc2cc1Oc1ccc(cc1)C[C@H]1c3c(cc4c(c3Oc3cc5c(cc3OC)CCN(C)[C@@H]5C2)OCO4)CCN1C
inactive: S. cerevisiae deletion strains, locus YAL021C, strain ccr4, hits give low values 1.01 | S. cerevisiae deletion strains, locus YAL026C, strain drs2, hits give low values 1.01 | S. cerevisiae deletion strains, locus YAL030W, strain snc1, hits give low values 0.989 | S. cerevisiae deletion strains, locus YBL061C, strain skt5, hits give low values 1.01 | S. cerevisiae deletion strains, locus YBR009C, strain hhf1, hits give low values 0.959 | S. cerevisiae deletion strains, locus YBR023C, strain chs3, hits give low values 1.01 | S. cerevisiae deletion strains, locus YBR171W, strain sec66, hits give low values 0.982 | S. cerevisiae deletion strains, locus YBR231C, strain swc5, hits give low values 0.959 | S. cerevisiae deletion strains, locus YBR279W, strain paf1, hits give low values 0.992 | S. cerevisiae deletion strains, locus YCL011C, strain gbp2, hits give low values 1.01 | S. cerevisiae deletion strains, locus YCL016C, strain dcc1, hits give low values 1.03 | [1] 0.984 | S. cerevisiae deletion strains, locus YCL069W, strain vba3, hits give low values 0.969 | S. cerevisiae deletion strains, locus YCR088W, strain abp1, hits give low values 0.987 | S. cerevisiae deletion strains, locus YDL005C, strain med2, hits give low values 0.983 | S. cerevisiae deletion strains, locus YDL040C, strain nat1, hits give low values 0.982 | S. cerevisiae deletion strains, locus YDR001C, strain nth1, hits give low values 0.989 | S. cerevisiae deletion strains, locus YDR069C, strain doa4, hits give low values 0.979 | S. cerevisiae deletion strains, locus YDR137W, strain rgp1, hits give low values 1.1 | S. cerevisiae deletion strains, locus YDR159W, strain sac3, hits give low values 0.875 | S. cerevisiae deletion strains, locus YDR195W, strain ref2 0.942 | S. cerevisiae deletion strains, locus YDR297W, strain sur2, hits give low values 1 | S. cerevisiae deletion strains, locus YDR334W, strain swr1, hits give low values 0.963 | S. cerevisiae deletion strains, locus YDR335W, strain msn5, hits give low values 1.01 | S. cerevisiae deletion strains, locus YDR392W, strain spt3, hits give low values 0.743 | S. cerevisiae deletion strains, locus YEL003W, strain gim4, hits give low values 0.975 | S. cerevisiae deletion strains, locus YEL037C, strain rad23, hits give low values 0.969 | S. cerevisiae deletion strains, locus YEL061C, strain CIN8 (second series), hits give low values 0.98 | S. cerevisiae deletion strains, locus YER015W, strain faa2, hits give low values 0.994 | S. cerevisiae deletion strains, locus YER016W, strain bim1, hits give low values 1.06 | S. cerevisiae deletion strains, locus YER111C, strain swi4, hits give low values 0.997 | S. cerevisiae deletion strains, locus YER155C, strain BEM2 (second series), hits give low values 0.874 | S. cerevisiae deletion strains, locus YFR010W, strain ubp6, hits give low values 0.966 | S. cerevisiae deletion strains, locus YGL167C, strain pmr1, hits give low values 0.976 | S. cerevisiae deletion strains, locus YGL173C, strain kem1, hits give low values 0.961 | S. cerevisiae deletion strains, locus YGL227W, strain vid30, hits give low values 0.996 | S. cerevisiae deletion strains, locus YGL240W, strain doc1, hits give low values 0.962 | S. cerevisiae deletion strains, locus YGL253W, strain hxk2, hits give low values 1.01 | S. cerevisiae deletion strains, locus YHR013C, strain ard1, hits give low values 0.964 | S. cerevisiae deletion strains, locus YHR027C, strain rpn1, hits give low values 0.996 | [2] 1.03 | S. cerevisiae deletion strains, locus YHR079C, strain IRE1, hits give low values 1.08 | S. cerevisiae deletion strains, locus YHR142W, strain chs7, hits give low values 1.03 | S. cerevisiae deletion strains, locus YJL092W, strain hpr5, hits give low values 0.988 | S. cerevisiae deletion strains, locus YJL095W, strain BCK1 (second series), hits give low values 0.989 | S. cerevisiae deletion strains, locus YJL095W, strain BCK1, hits give low values 1.03 | S. cerevisiae deletion strains, locus YJL115W, strain asf1, hits give low values 0.974 | S. cerevisiae deletion strains, locus YJL129C, strain trk1, hits give low values 1 | S. cerevisiae deletion strains, locus YJL154C, strain vps35, hits give low values 0.986 | S. cerevisiae deletion strains, locus YJL164C, strain tpk1, hits give low values 0.962 | S. cerevisiae deletion strains, locus YJL166W, strain qcr8, hits give low values 0.955 | [3] 1.01 | S. cerevisiae deletion strains, locus YJR066W, strain TOR1, hits give low values 0.987 | S. cerevisiae deletion strains, locus YKL160W, strain elf1, hits give low values 1.05 | S. cerevisiae deletion strains, locus YKR026C, strain gcn3, hits give low values 0.964 | S. cerevisiae deletion strains, locus YKR091W, strain srl3, hits give low values 0.99 | S. cerevisiae deletion strains, locus YLL001W, strain dnm1, hits give low values 0.959 | S. cerevisiae deletion strains, locus YLL026W, hits give low values 0.999 | S. cerevisiae deletion strains, locus YLL041C, strain sdh2, hits give low values 0.977 | S. cerevisiae deletion strains, locus YLR027C, strain aat2, hits give low values 1 | S. cerevisiae deletion strains, locus YLR113W, strain HOG1, hits give low values 1.07 | S. cerevisiae deletion strains, locus YLR221C, strain rsa3, hits give low values 0.997 | S. cerevisiae deletion strains, locus YLR258W, strain gsy2, hits give low values 1 | S. cerevisiae deletion strains, locus YLR262C, strain YPT6 (second series), hits give low values 1.04 | S. cerevisiae deletion strains, locus YLR320W, strain mms22, hits give low values 0.922 | S. cerevisiae deletion strains, locus YLR342W, strain FKS1, hits give low values 1.02 | S. cerevisiae deletion strains, locus YLR357W, strain rsc2, hits give low values 0.934 | S. cerevisiae deletion strains, locus YLR370C, strain arc18, hits give low values 0.999 | S. cerevisiae deletion strains, locus YLR384C, strain iki3, hits give low values 1 | S. cerevisiae deletion strains, locus YML120C, strain ndi1, hits give low values 0.969 | S. cerevisiae deletion strains, locus YMR058W, strain fet3, hits give low values 0.978 | S. cerevisiae deletion strains, locus YMR125W, strain sto1, hits give low values 1 | S. cerevisiae deletion strains, locus YMR129W, hits give low values 0.971 | S. cerevisiae deletion strains, locus YMR205C, strain PFK2, hits give low values 0.973 | S. cerevisiae deletion strains, locus YMR231W, strain pep5, hits give low values 0.985 | S. cerevisiae deletion strains, locus YNL071W, strain lat1, hits give low values 0.982 | S. cerevisiae deletion strains, locus YNL183C, strain NPR1, hits give low values 0.951 | S. cerevisiae deletion strains, locus YNL209W, strain ssb2, hits give low values 0.99 | S. cerevisiae deletion strains, locus YNL248C, strain rpa49, hits give low values 1.02 | S. cerevisiae deletion strains, locus YNL322C, strain KRE1 (second series), hits give low values 1 | S. cerevisiae deletion strains, locus YNR049C, strain mso1, hits give low values 1 | S. cerevisiae deletion strains, locus YOR001W, strain rrp6, hits give low values 0.953 | S. cerevisiae deletion strains, locus YOR070C, strain gyp1, hits give low values 1 | S. cerevisiae deletion strains, locus YOR080W, strain dia2, hits give low values 0.977 | S. cerevisiae deletion strains, locus YOR083W, strain WHI5, hits give low values 1 | S. cerevisiae deletion strains, locus YOR106W, strain vam3, hits give low values 1.04 | S. cerevisiae deletion strains, locus YOR231W, strain MKK1, hits give low values 1.06 | S. cerevisiae deletion strains, locus YOR265W, strain rbl2, hits give low values 1 | S. cerevisiae deletion strains, locus YOR270C, strain vph1, hits give low values 1.06 | S. cerevisiae deletion strains, locus YOR290C, strain snf2, hits give low values 1.04 | S. cerevisiae deletion strains, locus YPL051W, strain arl3, hits give low values 1.04 | S. cerevisiae deletion strains, locus YPL078C, strain atp4, hits give low values 1.03 | S. cerevisiae deletion strains, locus YPL106C, strain sse1, hits give low values 0.949 | S. cerevisiae deletion strains, locus YPL240C, strain hsp82, hits give low values 0.985 | S. cerevisiae deletion strains, locus YPL256C, strain CLN2, hits give low values 1.07

CN1C/C(=C\c2ccccc2Cl)C(=O)/C(=C/c2ccccc2Cl)C1
inactive: [4] 0.953 | [7] 0.942 | [3] 0.942 | [11] 0.971 | [15] 0.958 | [20] 0.937 | [22] 0.958 | [24] 0.957 | [27] 0.92
active: [5] 0.911 | [6] 0.825 | [8] 0.699 | [9] 0.873 | [2] 0.27 | [10] 0.888 | [12] 0.831 | [13] 0.789 | [14] 0.447 | [16] 0.462 | [17] 0.655 | [18] 0.691 | [19] 0.909 | [21] 0.419 | [23] 0.523 | [25] 0.756 | [26] 0.562 | [28] 0.676 | [29] 0.422

CN(C)/C=C1\C(=O)c2ccccc2N(C)S1(=O)=O
inactive: [4] 1 | [5] 0.994 | [1] 0.999 | [6] 0.999 | S. cerevisiae deletion strains, locus YDL134C, strain PPH21, hits give low values 0.987 | [7] 1.02 | [8] 1.01 | [9] 0.982 | [2] 0.907 | [10] 0.954 | [11] 0.989 | [12] 0.949 | [13] 1.01 | [14] 0.84 | [15] 0.983 | [16] 1.06 | [17] 0.906 | [18] 1.02 | [19] 1 | [20] 1 | [21] 0.859 | [22] 0.997 | [23] 0.97 | [24] 0.999 | [25] 0.98 | [26] 0.946 | [27] 1.13 | [28] 1.01 | [29] 0.761 | S. cerevisiae strains, strain wild type, hits give low values 0.991
